Assay results published in PubChem BioAssay.

assay: inhibitors of polyQ protein aggregation (AID 1604); conditions: polyglutamine-induced protein aggregation inhibition assay; stronger effect = higher value; tested at 2.5 µM

| SMILES | inhibition of aggregation |
| --- | --- |
| NC(Cn1ccc(=O)c(O)c1)C(=O)O (stereo not given) | 7.48% |
| N#Cc1ccc2c(c1)N(CCCN1CCC(O)CC1)c1ccccc1S2 | 41.2% |
| O=C(O)c1cc([N+](=O)[O-])ccc1NCCCc1ccccc1 | 4.16% |
| O=c1c(-c2ccc(O)cc2)coc2cc(O)ccc12 | 27.9% |
| CC(C)=CCc1c2c(c3occ(-c4ccc(O)c(O)c4)c(=O)c3c1O)C=CC(C)(C)O2 | 45.6% |
| NC(=O)c1cccc(N)c1 | 86.1% |
| CCN1CCCC1CNC(=O)c1cc(S(N)(=O)=O)ccc1OC (stereo not given) | 59.1% |
| COc1c(OC)c2occc2c2oc(=O)ccc12 | 42.9% |
| NC1(C(=O)O)CCCC1 | 81.6% |
| CON | -9.7% |
| C=NC(C(=O)NC1C(=O)N2C1SC(C)(C)C2C(=O)O)c1ccccc1 (stereo not given) | 82% |
| O=C1C=CC(=C(c2ccc(O)cc2)c2ccc(O)cc2)C=C1 | 83.1% |
| COc1cc(OC)c2ccc(=O)oc2c1 | 96.2% |
| O=C1c2ccc(O)c(O)c2C(=O)c2c(O)ccc(O)c21 | 38.2% |
| COc1cc(C)c2c(=O)cc(-c3ccccc3)oc2c1 | 86.2% |
| O=C(O)c1cc(=O)c2cccc(O)c2[nH]1 | 57.7% |
| C[C@]12CCC3c4ccc(OS(=O)(=O)O)cc4CCC3C1CC[C@H]2O (stereo not given in full) | 68.5% |
| NC1=NCCN1CC(=O)O | 80.3% |
| CC(=O)c1c(O)c(C)c(O)c2c1OC1=CC(=O)C(C(C)=O)C(=O)C12C (stereo not given) | -17% |
| CC(=O)N[C@@H]1[C@@H](O)[C@H](O)[C@@H](CO)O[C@H]1O | 91.6% |
